Results as given in PubChem BioAssay (NCATS).
Records with an inconclusive call do not appear. Activity calls are given as the source filed them. Calls come from the whole dose curve; as a rule, active = well fitted cell-killing curve with a large enough effect; inconclusive = small, poorly fitted or top-dose-only effect, or effect the other way; inactive = flat fitted curve, though single readings scatter.

Legend:
Experiment in all cases: Primary qHTS to identify gynecologic anti-cancer compounds using libraries of approved drugs and bioactive compounds (AID 1345084); note: nearly all actives have a fitted effect of over 55% in size
Details in all cases: Gynecologic cancer cell panel viability, ATPlite luminescence, 48 h; series mostly up to 57.5 µM
OV90 = tested on: OV90
Outline: (§1)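 Cells, 1,000 per well, were allowed to settle for 16 h at 37 C before compound addition. Five concentrations were tested for 48 h, and viability was read by ATPlite luminescence after 15 min at room temperature.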

PA-1 = tested on: PA-1
Outline: as §1

SKOV3 = tested on: SKOV3
Outline: as §1

Tov-21-G = tested on: Tov-21-G
Outline: as §1

Tov112D = tested on: Tov112D
Outline: as §1
% is set by controls: 0 for no effect and ±100 for the full control effect.

CC(O)C(O)/C=C/C=C/C(=O)O[C@@H]1C=C(C(=O)O)[C@](O)(CO)[C@@]2(C)CCCC(C)(C)[C@H]12 (stereo not given in full)
inactive: Potency (OV90) | Potency (PA-1) | Potency (SKOV3) | Potency (Tov-21-G) | Potency (Tov112D)

CN1CCCC1Cc1c[nH]c2ccc(CCS(=O)(=O)c3ccccc3)cc12 (stereo not given)
inactive: Potency (OV90) | Potency (PA-1) | Potency (SKOV3) | Potency (Tov-21-G) | Potency (Tov112D)

CC1=C(C(=O)OC2OC(COC3OC(CO)C(O)C(O)C3O)C(O)C(O)C2O)C(C)(C)CCC1 (stereo not given)
inactive: Potency (OV90) | Potency (PA-1) | Potency (SKOV3) | Potency (Tov-21-G) | Potency (Tov112D)

CCC(=O)OCC(=O)[C@@]1(OC(=O)CC)[C@@H](C)C[C@H]2[C@@H]3CCC4=CC(=O)C=C[C@]4(C)[C@@]3(F)[C@@H](O)C[C@@]21C
inactive: Potency (OV90) | Potency (PA-1) | Potency (SKOV3) | Potency (Tov-21-G) | Potency (Tov112D)

O=C(Cc1ccccc1)OC[C@H]1O[C@H](O[C@H]2O[C@H](CO)[C@@H](O)[C@H](O)[C@H]2O)[C@H](O)[C@@H](O)[C@@H]1O
inactive: Potency (OV90) | Potency (PA-1) | Potency (SKOV3) | Potency (Tov-21-G) | Potency (Tov112D)

NC[C@H]1CCC[C@@H](CNC(=O)[C@@H](Cc2c[nH]c3ccccc23)NC(=O)N2CCC3(C=Cc4ccccc43)CC2)C1
inactive: Potency (OV90) | Potency (PA-1) | Potency (SKOV3) | Potency (Tov-21-G) | Potency (Tov112D)

C/C=C/C=C/C(O)=C1/C(=O)[C@]2(C)C3/C(=C(O)/C=C/C=C/C)C(=O)C4(C)C1[C@]1(C)O[C@@]4(O)[C@@]3(C)O[C@@]12O
inactive: Potency (OV90) | Potency (PA-1) | Potency (SKOV3) | Potency (Tov-21-G) | Potency (Tov112D)

O=C(O)c1cccc(C(=O)CCC2OC(n3cnc4c(=O)[nH]cnc43)C(O)C2O)c1 (stereo not given)
inactive: Potency (OV90) | Potency (PA-1) | Potency (SKOV3) | Potency (Tov-21-G) | Potency (Tov112D)

CC(C)=CCC[C@](C)(O[C@@H]1O[C@H](CO)[C@@H](O)[C@H](O)[C@H]1O)[C@H]1CC[C@]2(C)[C@@H]1[C@H](O)CC1[C@@]3(C)CC[C@H](O)C(C)(C)C3[C@@H](O[C@@H]3O[C@H](CO)[C@@H](O)[C@H](O)[C@H]3O[C@@H]3O[C@@H](C)[C@H](O)[C@@H](O)[C@H]3O)C[C@]12C (stereo not given in full)
inactive: activity change, negative = cytotoxicity (OV90) -3.64% [at 11.6 µM] | activity change, negative = cytotoxicity (PA-1) 24.4% [at 11.6 µM] | activity change, negative = cytotoxicity (SKOV3) 18.8% [at 11.6 µM] | activity change, negative = cytotoxicity (Tov-21-G) -0.988% [at 11.6 µM] | activity change, negative = cytotoxicity (Tov112D) 2.74% [at 11.6 µM]

CC1(C)[C@@H]2CC=C(CO[C@@H]3O[C@H](CO[C@@H]4OC[C@H](O)[C@H](O)[C@H]4O)[C@@H](O)[C@H](O)[C@H]3O)[C@H]1C2
inactive: Potency (OV90) | Potency (PA-1) | Potency (SKOV3) | Potency (Tov-21-G) | Potency (Tov112D)

CCNC(=O)C1CC(F)(c2ccc(CN3CCCC3)c(F)c2)C1 (stereo not given)
inactive: Potency (OV90) | Potency (PA-1) | Potency (SKOV3) | Potency (Tov-21-G) | Potency (Tov112D)

COc1ccc(CCc2nc3cc(-c4c(C)noc4C)ccc3n2C[C@H](C)N2CCOCC2)cc1Cl
inactive: Potency (OV90) | Potency (PA-1) | Potency (SKOV3) | Potency (Tov-21-G) | Potency (Tov112D)

C=C1C(O)C(O)C2(CC3C(C)=CCC4C(C)(C(=O)O)CCCC34C)OC2C1O (stereo not given)
inactive: Potency (OV90) | Potency (PA-1) | Potency (SKOV3) | Potency (Tov-21-G) | Potency (Tov112D)

C=C1C(O)CC2C(C(=O)O)=COC(O[C@@H]3O[C@H](COC(=O)c4ccc(O)cc4)[C@@H](O)[C@H](O)[C@H]3O)C12 (stereo not given in full)
inactive: Potency (OV90) | Potency (PA-1) | Potency (SKOV3) | Potency (Tov-21-G) | Potency (Tov112D)

CC(C)Oc1ccc(-c2nc(-c3cccc4c3CCC4NCCC(=O)O)no2)cc1C#N (stereo not given)
inactive: Potency (OV90) | Potency (PA-1) | Potency (SKOV3) | Potency (Tov-21-G) | Potency (Tov112D)

CC1(C)CC[C@]2(C(=O)O[C@@H]3O[C@H](CO)[C@@H](O)[C@H](O)[C@H]3O)CC[C@]3(C)C(=CCC4[C@@]5(C)CC[C@H](O[C@@H]6O[C@H](C(=O)O)[C@@H](O)[C@H](O)[C@H]6OC6OC(CO)C(O)C(O)C6O)C(C)(C)C5CC[C@]43C)[C@@H]2C1 (stereo not given in full)
inactive: activity change, negative = cytotoxicity (OV90) 1.96% [at 11.6 µM] | activity change, negative = cytotoxicity (PA-1) 17.8% [at 11.6 µM] | activity change, negative = cytotoxicity (SKOV3) 14.1% [at 11.6 µM] | activity change, negative = cytotoxicity (Tov-21-G) 6.86% [at 11.6 µM] | activity change, negative = cytotoxicity (Tov112D) 7.56% [at 11.6 µM]

COC(=O)[C@H](c1ccccc1Cl)N1CCC2SC(=O)C=C2C1 (stereo not given in full)
inactive: Potency (OV90) | Potency (PA-1) | Potency (SKOV3) | Potency (Tov-21-G) | Potency (Tov112D)

CCC/C=C1\OC(=O)C2=C1CCC(O)C2O (stereo not given)
inactive: Potency (OV90) | Potency (PA-1) | Potency (SKOV3) | Potency (Tov-21-G) | Potency (Tov112D)

OC[C@H]1O[C@@H](OCCc2ccccc2)[C@H](O)[C@@H](O)[C@@H]1O
inactive: Potency (OV90) | Potency (PA-1) | Potency (SKOV3) | Potency (Tov-21-G) | Potency (Tov112D)

CC(C)c1c(NC(=O)Nc2ccc(Cl)cc2)c(=O)n(-c2ccccc2)n1C
inactive: Potency (OV90) | Potency (PA-1) | Potency (SKOV3) | Potency (Tov-21-G) | Potency (Tov112D)

COc1c2ccoc2nc2c(OC)c(O[C@@H]3O[C@@H](C)[C@H](O)[C@@H](O[C@@H]4O[C@H](CO)[C@@H](O)[C@H](O)[C@H]4O)[C@H]3OC(C)=O)ccc12
inactive: Potency (OV90) | Potency (PA-1) | Potency (SKOV3) | Potency (Tov-21-G) | Potency (Tov112D)

O=C(O)/C=C/c1ccc2occc2c1O[C@@H]1O[C@H](CO)[C@@H](O)[C@H](O)[C@H]1O
inactive: Potency (OV90) | Potency (PA-1) | Potency (SKOV3) | Potency (Tov-21-G) | Potency (Tov112D)

C=C1C[C@]23C[C@@]1(O)CC[C@H]2[C@@]12C=C[C@H](O)[C@@](C)(C(=O)O1)[C@H]2[C@@H]3C(=O)O
inactive: Potency (OV90) | Potency (PA-1) | Potency (SKOV3) | Potency (Tov-21-G) | Potency (Tov112D)
